Measurements as given in PubChem BioAssay AID1159580 (chemical genetic matrix, 2015).
The whole screen tested about 5,500 compounds, of which about 2,000 (36%) were called active. Roughly 18% stayed inconclusive and do not appear here. The list shows a part of the results. A number with no mark means an inactive call. No stated cut-off is given here; in the data, active means normalized growth mostly below about 0.91 (no sharp cut-off); inconclusive means no clear call, values can overlap the other calls; inactive means mostly above about 0.92.

Assay: chemical genetic growth profiling, strain panel (AID 1159580);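 further: tested at 20 µM; growth read once vehicle control cultures reached saturation at 30 °C; 1 = growth at the plate median or of vehicle wells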
Settings: growth OD

O=C(O[C@@H]1Cc2c(O)cc(O)cc2O[C@@H]1c1cc(O)c(=O)c2c(O)c(O)cc([C@H]3Oc4cc(O)cc(O)c4C[C@H]3O)c2c1)c1cc(O)c(O)c(O)c1
normalized growth (S. cerevisiae deletion strains, locus YJR066W, strain TOR1, stronger effect = lower value): 0.969 | normalized growth (S. cerevisiae deletion strains, locus YKL009W, strain mrt4, stronger effect = lower value): 1.05 | normalized growth (S. cerevisiae deletion strains, locus YKL068W, stronger effect = lower value): 1.04 | normalized growth (S. cerevisiae deletion strains, locus YKL085W, strain MDH1 (second series), stronger effect = lower value): 1.03 | normalized growth (S. cerevisiae deletion strains, locus YKL085W, strain MDH1, stronger effect = lower value): 1.03 | normalized growth (S. cerevisiae deletion strains, locus YKL160W, strain elf1, stronger effect = lower value): 0.709 (active) | normalized growth (S. cerevisiae deletion strains, locus YKL190W, strain CNB1, stronger effect = lower value): 0.211 (active) | normalized growth (S. cerevisiae deletion strains, locus YKR001C, strain vps1, stronger effect = lower value): 0.809 (active) | normalized growth (S. cerevisiae deletion strains, locus YKR026C, strain gcn3, stronger effect = lower value): 0.988 | normalized growth (S. cerevisiae deletion strains, locus YKR091W, strain srl3, stronger effect = lower value): 0.944 | normalized growth (S. cerevisiae deletion strains, locus YLL001W, strain dnm1, stronger effect = lower value): 0.658 (active) | normalized growth (S. cerevisiae deletion strains, locus YLL026W, stronger effect = lower value): 0.719 (active) | normalized growth (S. cerevisiae deletion strains, locus YLL041C, strain sdh2, stronger effect = lower value): 0.79 (active) | normalized growth (S. cerevisiae deletion strains, locus YLR027C, strain aat2, stronger effect = lower value): 0.495 (active) | normalized growth (S. cerevisiae deletion strains, locus YLR039C, strain RIC1, stronger effect = lower value): 0.271 (active) | normalized growth (S. cerevisiae deletion strains, locus YLR058C, strain SHM2, stronger effect = lower value): 0.219 (active) | normalized growth (S. cerevisiae deletion strains, locus YLR102C, strain apc9, stronger effect = lower value): 1.02 | normalized growth (S. cerevisiae deletion strains, locus YLR113W, strain HOG1, stronger effect = lower value): 1.11 | normalized growth (S. cerevisiae deletion strains, locus YLR221C, strain rsa3, stronger effect = lower value): 0.699 (active) | normalized growth (S. cerevisiae deletion strains, locus YLR258W, strain gsy2, stronger effect = lower value): 0.638 (active) | normalized growth (S. cerevisiae deletion strains, locus YLR262C, strain YPT6 (second series), stronger effect = lower value): 0.524 (active) | normalized growth (S. cerevisiae deletion strains, locus YLR262C, strain YPT6, stronger effect = lower value): 0.552 (active) | normalized growth (S. cerevisiae deletion strains, locus YLR268W, strain sec22, stronger effect = lower value): 0.644 (active) | normalized growth (S. cerevisiae deletion strains, locus YLR320W, strain mms22, stronger effect = lower value): 0.635 (active) | normalized growth (S. cerevisiae deletion strains, locus YLR330W, strain CHS5, stronger effect = lower value): 0.791 (active) | normalized growth (S. cerevisiae deletion strains, locus YLR342W, strain FKS1, stronger effect = lower value): 0.423 (active) | normalized growth (S. cerevisiae deletion strains, locus YLR357W, strain rsc2, stronger effect = lower value): 0.624 (active) | normalized growth (S. cerevisiae deletion strains, locus YLR370C, strain arc18, stronger effect = lower value): 0.593 (active) | normalized growth (S. cerevisiae deletion strains, locus YLR371W, strain rom2, stronger effect = lower value): 0.661 (active) | normalized growth (S. cerevisiae deletion strains, locus YLR384C, strain iki3, stronger effect = lower value): 0.784 (active) | normalized growth (S. cerevisiae deletion strains, locus YLR418C, strain cdc73, stronger effect = lower value): 0.505 (active) | normalized growth (S. cerevisiae deletion strains, locus YML016C, strain PPZ1, stronger effect = lower value): 0.111 (active) | normalized growth (S. cerevisiae deletion strains, locus YML032C, strain rad52, stronger effect = lower value): 0.968 | normalized growth (S. cerevisiae deletion strains, locus YML120C, strain ndi1, stronger effect = lower value): 0.727 (active) | normalized growth (S. cerevisiae deletion strains, locus YML124C, strain tub3, stronger effect = lower value): 0.949 | normalized growth (S. cerevisiae deletion strains, locus YMR058W, strain fet3, stronger effect = lower value): 0.0992 (active) | normalized growth (S. cerevisiae deletion strains, locus YMR078C, strain ctf18, stronger effect = lower value): 1.01 | normalized growth (S. cerevisiae deletion strains, locus YMR125W, strain sto1, stronger effect = lower value): 1.04 | normalized growth (S. cerevisiae deletion strains, locus YMR129W, stronger effect = lower value): 0.789 (active) | normalized growth (S. cerevisiae deletion strains, locus YMR205C, strain PFK2, stronger effect = lower value): 0.416 (active) | normalized growth (S. cerevisiae deletion strains, locus YMR223W, strain ubp8, stronger effect = lower value): 0.844 (active) | normalized growth (S. cerevisiae deletion strains, locus YMR231W, strain pep5, stronger effect = lower value): 0.229 (active) | normalized growth (S. cerevisiae deletion strains, locus YMR263W, strain SAP30, stronger effect = lower value): 0.743 (active) | normalized growth (S. cerevisiae deletion strains, locus YMR307W, strain GAS1, stronger effect = lower value): 0.426 (active) | normalized growth (S. cerevisiae deletion strains, locus YNL067W, strain RPL9B, stronger effect = lower value): 0.547 (active) | normalized growth (S. cerevisiae deletion strains, locus YNL071W, strain lat1, stronger effect = lower value): 0.747 (active) | normalized growth (S. cerevisiae deletion strains, locus YNL183C, strain NPR1, stronger effect = lower value): 0.963 | normalized growth (S. cerevisiae deletion strains, locus YNL209W, strain ssb2, stronger effect = lower value): 0.141 (active) | normalized growth (S. cerevisiae deletion strains, locus YNL233W, strain BNI4, stronger effect = lower value): 0.623 (active) | normalized growth (S. cerevisiae deletion strains, locus YNL248C, strain rpa49, stronger effect = lower value): 0.862 (active) | normalized growth (S. cerevisiae deletion strains, locus YNL250W, strain rad50, stronger effect = lower value): 1.05 | normalized growth (S. cerevisiae deletion strains, locus YNL271C, strain bni1, stronger effect = lower value): 1 | normalized growth (S. cerevisiae deletion strains, locus YNL298W, strain CLA4, stronger effect = lower value): 0.998 | normalized growth (S. cerevisiae deletion strains, locus YNL307C, strain MCK1, stronger effect = lower value): 1.01 | normalized growth (S. cerevisiae deletion strains, locus YNL322C, strain KRE1 (second series), stronger effect = lower value): 0.941 | normalized growth (S. cerevisiae deletion strains, locus YNL322C, strain KRE1, stronger effect = lower value): 0.243 (active) | normalized growth (S. cerevisiae deletion strains, locus YNR049C, strain mso1, stronger effect = lower value): 0.945 | normalized growth (S. cerevisiae deletion strains, locus YNR052C, strain pop2, stronger effect = lower value): 0.754 (active) | normalized growth (S. cerevisiae deletion strains, locus YOL012C, strain htz1): 0.255 | normalized growth (S. cerevisiae deletion strains, locus YOL147C, strain pex11, stronger effect = lower value): 0.862 (active) | normalized growth (S. cerevisiae deletion strains, locus YOR001W, strain rrp6, stronger effect = lower value): 0.736 (active) | normalized growth (S. cerevisiae deletion strains, locus YOR061W, strain CKA2, stronger effect = lower value): 0.441 (active) | normalized growth (S. cerevisiae deletion strains, locus YOR069W, strain VPS5, stronger effect = lower value): 0.503 (active) | normalized growth (S. cerevisiae deletion strains, locus YOR070C, strain gyp1, stronger effect = lower value): 0.569 (active) | normalized growth (S. cerevisiae deletion strains, locus YOR080W, strain dia2, stronger effect = lower value): 0.253 (active) | normalized growth (S. cerevisiae deletion strains, locus YOR083W, strain WHI5, stronger effect = lower value): 0.541 (active) | normalized growth (S. cerevisiae deletion strains, locus YOR106W, strain vam3, stronger effect = lower value): 0.143 (active) | normalized growth (S. cerevisiae deletion strains, locus YOR136W, strain idh2, stronger effect = lower value): 0.929 | normalized growth (S. cerevisiae deletion strains, locus YOR144C, strain elg1, stronger effect = lower value): 0.943 | normalized growth (S. cerevisiae deletion strains, locus YOR184W, strain ser1, stronger effect = lower value): 0.649 (active) | normalized growth (S. cerevisiae deletion strains, locus YOR231W, strain MKK1, stronger effect = lower value): 1.02 | normalized growth (S. cerevisiae deletion strains, locus YOR265W, strain rbl2, stronger effect = lower value): 0.699 (active) | normalized growth (S. cerevisiae deletion strains, locus YOR270C, strain vph1, stronger effect = lower value): 0.255 (active) | normalized growth (S. cerevisiae deletion strains, locus YOR290C, strain snf2, stronger effect = lower value): 0.487 (active) | normalized growth (S. cerevisiae deletion strains, locus YOR316C, strain cot1, stronger effect = lower value): 1.02 | normalized growth (S. cerevisiae deletion strains, locus YPL051W, strain arl3, stronger effect = lower value): 0.279 (active) | normalized growth (S. cerevisiae deletion strains, locus YPL078C, strain atp4, stronger effect = lower value): 0.731 (active) | normalized growth (S. cerevisiae deletion strains, locus YPL106C, strain sse1, stronger effect = lower value): 0.66 (active) | normalized growth (S. cerevisiae deletion strains, locus YPL240C, strain hsp82, stronger effect = lower value): 0.779 (active) | normalized growth (S. cerevisiae deletion strains, locus YPL241C, strain CIN2, stronger effect = lower value): 0.509 (active) | normalized growth (S. cerevisiae deletion strains, locus YPL256C, strain CLN2, stronger effect = lower value): 1.06 | normalized growth (S. cerevisiae deletion strains, locus YPR119W, strain clb2, stronger effect = lower value): 1.02 | normalized growth (S. cerevisiae deletion strains, locus YPR141C, strain kar3, stronger effect = lower value): 1.03 | normalized growth (S. cerevisiae deletion strains, locus YPR163C, strain tif3, stronger effect = lower value): 0.974 | normalized growth (S. cerevisiae deletion strains, locus YPR167C, strain met16, stronger effect = lower value): 0.918 (active) | normalized growth (S. cerevisiae deletion strains, strain wtn01, stronger effect = lower value): 0.679 (active) | normalized growth (S. cerevisiae strains, strain wild type, stronger effect = lower value): 0.0985 (active)
